Data reported in PubChem BioAssay (Tox21).
Inconclusive results are not listed. Active and inactive are the calls of the source. Unless noted, calls come from the whole dose curve.

Legend:
[1] = qHTS assay to identify small molecule agonists of the estrogen related receptor signaling pathway with the pleiotropic PPARgamma coactivator (PGC) from Tox21 10K library (AID 1224842; active = well fitted curve in the direction sought with a large enough effect in the repeat runs; an effect the other way counts as inactive or inconclusive; note: nearly all actives have a fitted effect of over 15% in size)
Outline: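 PGC/ERR reporter cell line, 2,000 cells per well, incubated 6 h at 37 C before 23 nL compound in DMSO was added. After 18 h at 37 C, One-Glo luminescence read following 30 min at room temperature.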

[2] = target: Thyrotropin receptor (Homo sapiens) (UniProt P16473); test: qHTS assay to identify small molecule agonists of the thyroid stimulating hormone receptor (TSHR) signaling pathway (AID 1224843); note: nearly all actives have a fitted effect of over 45% in size
Outline: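 TSHR-HEK293 cells in agonist mode, 30 min room-temperature step, then cAMP measured by competitive HTRF (cAMP-d2 with anti-cAMP cryptate) after 1 h at room temperature. Tested at 15 concentrations in triplicate.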

[3] = qHTS assay to identify small molecule agonists of the hypoxia (HIF-1) signaling pathway - cell viability counter screen (AID 1224844); note: nearly all actives have a fitted effect of over 50% in size
Outline: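 Tox21 10K compounds were added to HRE-bla ME-180 cells (0.5% dialyzed FBS) and incubated 17 hrs at 37C; ATP-based CellTiter-Glo luminescence then reported cell viability in the same wells.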

[4] = qHTS assay to identify small molecule agonists of H2AX (AID 1224845; active = well fitted activation curve with a large enough effect in the signal ratio in the repeat runs, not every such curve was filed as active; the % refers to the signal ratio)
Outline: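 Wild-type CHO-K1 cells, plated overnight, exposed 3hr at 37C to 15 concentrations (0.76% DMSO final). Lysed, then HTRF anti-pH2AX (S139) cryptate and anti-H2AX-d2 antibodies, 24 hr room temperature; 665/620 nm emission read.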

[5] = qHTS assay to identify small molecule agonists of H2AX - cell viability counter screen (AID 1224847); note: top concentration of the series differs between compounds; nearly all actives have a fitted effect of over 30% in size
Outline: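 For this counter screen, overnight-attached CHO-K1 cells received test compounds (15 concentrations, 0.76% DMSO final); 3 hr later at 37C, CellTiter-Glo reagent was added and luminescence recorded after 30 min at room temperature.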

[6] = qHTS assay to identify small molecule antagonists of the estrogen related receptor (ERR) signaling pathway from Tox21 library (AID 1224848; active = well fitted curve in the direction sought with a large enough effect in the repeat runs; an effect the other way counts as inactive or inconclusive; note: nearly all actives have a fitted effect of over 50% in size)
Outline: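 ERR reporter cell line (from NTP) seeded 2,000 cells/well, rested 6 h at 37 C/5% CO2, then pin-dosed with compounds in DMSO. After 18 h at 37 C, ONE-Glo added; luminescence read after 30 min at room temperature.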

[7] = qHTS RealTime-Glo MT Cell Viability Assay in HepG2 cells - 24 hour (AID 1224867; active = well fitted curve in the direction sought with a large enough effect in the repeat runs; an effect the other way counts as inactive or inconclusive; note: nearly all actives have a fitted effect of over 50% in size)
Outline: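 HepG2 suspension premixed with RealTime-Glo reagents is plated at 600 cells per well and left 5 h at 37 C/5% CO2. Compounds in DMSO then go in, and bioluminescence reflecting viable cell number is recorded over 40 h.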

[8] = qHTS assay to identify small molecule agonists of the hypoxia (HIF-1) signaling pathway (AID 1224846; active = well fitted activation curve with a large enough effect in the signal ratio in the repeat runs, not every such curve was filed as active; the % refers to the signal ratio)
Outline: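 Steps: seed ME-180 HRE-bla cells (2,000/well, 0.5% dialyzed FBS); incubate 5 hrs at 37C; pin-transfer compounds or DMSO; incubate 17 hrs; add LiveBLAzer B/G substrate CCF4-AM; measure reporter activation by FRET.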

[9] = qHTS assay to identify small molecule agonists of the estrogen related receptor (ERR) signaling pathway from Tox21 library (AID 1224849); details: ERR reporter cell line, ONE-Glo luciferase, 18 h; at 92.4 µM (top of the series) unless noted; note: nearly all actives have a fitted effect of over 15% in size
Outline: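 Agonist signal is luciferase luminescence from an ERR reporter cell line treated 18 h at 37 C with DMSO-dissolved compounds, read 30 min after ONE-Glo addition at room temperature.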
% is set by controls: 0 for no effect and ±100 for the full control effect.

Thyrotropin receptor (Homo sapiens), sequence (P16473 whole entry, looked up): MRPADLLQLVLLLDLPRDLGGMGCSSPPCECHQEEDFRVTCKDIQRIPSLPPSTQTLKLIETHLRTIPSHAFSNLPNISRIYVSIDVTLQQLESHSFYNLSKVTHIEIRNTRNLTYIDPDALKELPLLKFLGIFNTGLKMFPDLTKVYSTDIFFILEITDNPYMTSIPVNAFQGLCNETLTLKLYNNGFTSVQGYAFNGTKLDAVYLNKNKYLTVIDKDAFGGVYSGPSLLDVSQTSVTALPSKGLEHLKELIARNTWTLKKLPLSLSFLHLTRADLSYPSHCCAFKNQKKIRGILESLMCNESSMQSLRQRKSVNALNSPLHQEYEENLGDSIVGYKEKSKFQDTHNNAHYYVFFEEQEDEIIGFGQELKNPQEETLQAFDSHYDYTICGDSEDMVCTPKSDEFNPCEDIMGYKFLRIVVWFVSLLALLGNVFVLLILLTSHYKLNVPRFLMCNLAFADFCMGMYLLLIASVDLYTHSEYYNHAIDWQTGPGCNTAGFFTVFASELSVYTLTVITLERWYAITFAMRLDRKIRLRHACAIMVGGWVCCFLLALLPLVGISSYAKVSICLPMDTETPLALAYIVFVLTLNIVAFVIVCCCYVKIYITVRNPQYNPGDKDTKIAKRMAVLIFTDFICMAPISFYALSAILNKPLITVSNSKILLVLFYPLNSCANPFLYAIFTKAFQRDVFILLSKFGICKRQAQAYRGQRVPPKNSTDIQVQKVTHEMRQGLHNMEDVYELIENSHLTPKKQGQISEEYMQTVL

N=C(N)N1CCc2ccccc2C1
inactive: activation [1] 0.335% [at 8.39 µM] | activation [2] -1.09% [at 8.39 µM] | activity change, negative = cytotoxicity [3] 5.71% [at 6.97 µM] | activation (H2AX phosphorylation) [4] 0.461% [at 14 µM] | activity change, negative = cytotoxicity [5] 1.46% [at 14 µM] | activity, negative = inhibition [6] 3.19% [at 8.39 µM] | activity change, negative = cytotoxicity [7] -0.623% [at 6.97 µM]

Cc1cccc(N)n1
inactive: Potency [2] | outcome [3] | outcome [4] | outcome [8] | outcome [5] | outcome [7]

O=C(c1ccccc1)c1cccc(O)c1
inactive: Potency [2] | outcome [3] | outcome [4] | outcome [8]

CCCCCC(CC)OC(=O)CCCOc1ccc(Cl)cc1Cl (stereo not given)
inactive: Potency [1] | outcome [3] | outcome [4] | outcome [5] | outcome [6] | activity change, positive = activation [9] 6.42% | outcome [7]

CC(C)C(C)C
inactive: Potency [2] | outcome [3] | outcome [4] | outcome [8] | outcome [5] | outcome [7]

CSC(=O)c1cccc2nnsc12
inactive: Potency [2] | outcome [3] | outcome [4] | outcome [8] | outcome [5] | outcome [7]

CCCCNCC
inactive: Potency [2] | outcome [3] | outcome [4] | outcome [8] | outcome [5]

CNC(C)=O
inactive: Potency [2] | outcome [3] | outcome [4] | outcome [8] | outcome [5] | outcome [7]

Cc1ccc(Br)cc1
inactive: Potency [2] | outcome [3] | outcome [4] | outcome [8] | outcome [5] | outcome [7]

COc1cc(S(N)(=O)=O)cc(C(=O)O)c1OC
inactive: Potency [2] | outcome [3] | outcome [4] | outcome [8] | outcome [5] | outcome [7]

Clc1cc(Cl)c(Cl)c(Cl)c1Cl
inactive: Potency [2] | outcome [3] | outcome [4] | outcome [8] | outcome [5] | outcome [7]

CC(=O)Nc1ccc(S(=O)(=O)Nc2cc(C)on2)cc1
inactive: Potency [2] | outcome [3] | outcome [4] | outcome [8] | outcome [5] | outcome [7]

O=C1CCCc2c(O)cccc21
inactive: Potency [1] | outcome [3] | outcome [4] | outcome [5] | outcome [6] | outcome [7]

C[C@H]1COc2c(C3(N)CC3)c(F)cc3c(=O)c(C(=O)O)cn1c23
inactive: Potency [2] | outcome [3] | outcome [4] | outcome [8] | outcome [5] | outcome [7]

CC(=O)OC1CCC(C(C)(C)C)CC1 (stereo not given)
inactive: Potency [2] | outcome [3] | outcome [4] | outcome [8] | outcome [5]

Cc1nc2ccc(Cl)cc2[nH]1
inactive: Potency [2] | outcome [3] | outcome [4] | outcome [8] | outcome [5]

CN(C)c1ccncc1
inactive: Potency [2] | outcome [3] | outcome [4] | outcome [8] | outcome [5] | outcome [6] | outcome [7]

CCCCC(CC)CCC(CC(C)C)OS(=O)(=O)O (stereo not given)
inactive: Potency [2] | outcome [3] | outcome [4] | outcome [8] | outcome [5] | outcome [7]

C[C@@H]1NC(=O)[C@@H](N)CNC(=O)[C@H](C2CCNC(N)=N2)NC(=O)/C(=C/NC(N)=O)NC(=O)[C@H](CNC(=O)C[C@@H](N)CCCN)NC1=O (stereo not given in full)
inactive: activation [2] -10.7% [at 0.349 µM] | activity change, negative = cytotoxicity [3] 3.53% [at 0.29 µM] | activation (H2AX phosphorylation) [4] -2.47% [at 0.582 µM] | activation [8] -0.509% [at 0.291 µM] | activity change, negative = cytotoxicity [5] 1.7% [at 0.582 µM] | activity change, negative = cytotoxicity [7] 4.49% [at 0.29 µM]

CC(C)(C)OC(=O)c1ccccc1C(=O)O
inactive: Potency [2] | outcome [3] | outcome [4] | outcome [8] | outcome [5] | outcome [7]

CCCCCCCCC1CO1 (stereo not given)
inactive: Potency [2] | outcome [3] | outcome [4] | outcome [8] | outcome [5]

Cc1cc(=O)oc2cc(O[C@@H]3SC[C@@H](O)[C@H](O)[C@H]3O)ccc12
inactive: Potency [2] | outcome [3] | outcome [4] | outcome [8] | outcome [5] | outcome [7]

O=C(OOC(=O)c1ccccc1)c1ccccc1
inactive: Potency [2] | outcome [3] | outcome [4] | outcome [8] | outcome [5] | outcome [7]

CCCC(=O)CC
inactive: Potency [2] | outcome [3] | outcome [4] | outcome [8] | outcome [5] | outcome [7]

CC(C)C[P+](C)(CC(C)C)CC(C)C
inactive: Potency [1] | outcome [3] | outcome [4] | outcome [8] | outcome [5] | outcome [6] | activity change, positive = activation [9] -12.2% | outcome [7]

CCCCCCCCCCCCCCCC(=O)OC
inactive: activation [2] -0.158% [at 19 µM] | activity change, negative = cytotoxicity [3] 9.89% [at 15.8 µM] | activation (H2AX phosphorylation) [4] 4.71% [at 31.6 µM] | activation [8] 0.217% [at 15.8 µM] | activity change, negative = cytotoxicity [5] -4.52% [at 31.6 µM] | activity change, negative = cytotoxicity [7] -0.801% [at 15.8 µM]

NCC1CCC(C(=O)Oc2ccc(CCC(=O)O)cc2)CC1 (stereo not given)
inactive: Potency [2] | outcome [3] | outcome [4] | outcome [8] | outcome [5]

CN(C)CCCN(C)C
inactive: activation [2] -10.3% [at 8.39 µM] | activity change, negative = cytotoxicity [3] 11.5% [at 6.97 µM] | activation (H2AX phosphorylation) [4] 0.536% [at 14 µM] | activation [8] -0.634% [at 7.01 µM] | activity change, negative = cytotoxicity [5] 0.19% [at 14 µM]

CCCCC(O)/C=C(C)/C=C/C=C/C(=O)N1CCCC1=O (stereo not given)
inactive: Potency [2] | outcome [3] | outcome [4] | outcome [8] | outcome [5]

CC(C)(C)C(=O)CC(=O)C(C)(C)C
inactive: Potency [1] | outcome [3] | outcome [4] | outcome [8] | outcome [5] | outcome [6] | activity change, positive = activation [9] 3.23% | outcome [7]

CN(C)CCc1c[nH]c2ccc(CS(=O)(=O)N3CCCC3)cc12
inactive: Potency [2] | outcome [3] | outcome [4] | outcome [8] | outcome [5]

CCN1CCN(C(=O)N[C@@H](C(=O)N[C@@H]2C(=O)N3C(C(=O)O)=C(CSc4nnnn4C)CS[C@H]23)c2ccc(O)cc2)C(=O)C1=O
inactive: Potency [2] | outcome [3] | outcome [4] | outcome [8] | outcome [5]

C=CC(C)(CCC=C(C)C)OC(=O)C(C)C (stereo not given)
inactive: Potency [2] | outcome [3] | outcome [4] | outcome [8] | outcome [5]

CC(C)(C)OC=O
inactive: Potency [2] | outcome [3] | outcome [4] | outcome [8] | outcome [5] | outcome [7]

O=CN1CCCCC1
inactive: Potency [2] | outcome [3] | outcome [4] | outcome [8] | outcome [5] | outcome [7]

O=C[C@@H](O)[C@H](O)[C@H](O)CO
inactive: Potency [2] | outcome [3] | outcome [4] | outcome [8] | outcome [5]
